Sm TGR inh: inhibitors of Schistosoma mansoni thioredoxin glutathione reductase | 360,000 compounds, 3% hits | purified TGR, DTNB reduction, TNB absorbance 405 nm | AID 485364 | Potency, µM (highest dose often 114 µM), for the others: top-dose activity change, negative = inhibition, most hits filed as inhibitors; also: potency is read from the fitted curve at half-maximal effect; % is scaled to controls: 0 for no effect and ±100 for the full control effect; nearly all actives have a fitted effect of over 60% in size
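First, TGR (20 nM dispensed) and NADPH were mixed with compound. Second, a 15 min room-temperature incubation followed. Third, further NADPH and then DTNB were added to start the reaction. Finally, TNB absorbance was monitored kinetically.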
Pf growth 96h: P. falciparum growth inhibition at 96 hours; Potency, µM (titrated, usually from 28.7 µM), without a hit: at the top dose activity change, negative = inhibition, usual class: inhibitors; P. falciparum luciferase reporter growth, 96 h; 320,000 compounds, 6.9% hits; also: potency is read from the fitted curve at half-maximal effect; % is scaled to controls: 0 for no effect and ±100 for the full control effect
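96 h incubation, 37 C, 5% CO2, of luciferase-reporter P. falciparum-infected RBCs (2% hematocrit, 0.05% parasitemia final) with test compounds; endpoint luminescence.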
Pf growth 48h: P. falciparum growth inhibition at 48 hours (one generation); 310,000 compounds, 5.9% hits; Potency, µM (titrated, usually from 28.7 µM), for inactives: at the top dose activity change, negative = inhibition, most hits filed as inhibitors; P. falciparum luciferase growth in erythrocytes, 48 h; also: potency is read from the fitted curve at half-maximal effect; % is scaled to controls: 0 for no effect and ±100 for the full control effect
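A one-generation exposure of luciferase-tagged malaria parasites in RPMI 1640/Albumax erythrocyte culture, 37 C and 5% CO2. Inhibition is inferred from decreased luminescence after adding detection reagent.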
HCV inhibitor: blocks hepatitis C virus; Huh7.5.1 HCVcc-Cre infection, luciferase reporter, 44 h; Potency, µM (top dose mostly 41.8 µM), inactives show at the highest dose activity change, negative = inhibition, most hits filed as inhibitors; 340,000 compounds, 3.4% hits; also: potency is read from the fitted curve at half-maximal effect; % is scaled to controls: 0 for no effect and ±100 for the full control effect
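Cells seeded at 1,000/well and cultured 4 h, then compounds added followed by HCVcc-Cre virus (~0.5 moi). After 44 h further culture, luciferase substrate was added, plates held 15 min at room temperature, and luminescence read for 15 sec.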
HCMV antiviral: human cytomegalovirus inhibition; HFF cells, HCMV-luciferase reporter, 72 h; active compounds read low; activity change, negative = inhibition, % at 57.5 µM; 410,000 compounds, 4.5% hits; AID 1259415; in the data active = activity change below about -60%; inconclusive = no clear call, values can overlap the other calls; inactive = above about -39%; also: % is scaled to controls: 0 for no effect and ±100 for the full control effect
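HFF cells seeded 16 h at 37C, treated with compounds, infected with luciferase-reporter HCMV at MOI 1 PFU/cell; luciferase read at 72 h post infection, normalized to buffer-only and Salinomycin controls.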
SARS PLpro yeast: inhibitors of SARS-CoV papain-like protease in yeast | S. cerevisiae expressing SARS-CoV PLpro, growth rescue | Potency, µM (series often up to 32.9 µM), for the others: top-dose activity, positive = growth rescue, most hits filed as activators | 330,000 compounds, 0.19% hits; calls by dose curve; also: potency is read from the fitted curve at half-maximal effect; 0% is about no effect; nearly all actives have a fitted effect of over 55% in size
* = called active by the depositor; [ ] = remark or other dose. Most compounds without a hit are left out; they make up all but 15% or so of the library. Unless noted, calls follow the shape of the dose curve; as a rule, active = well fitted curve in the direction sought with a large enough effect; inconclusive = small, poorly fitted or top-dose-only effect, or another doubt; inactive = no such curve, though single readings can be large; an effect the other way counts as inactive or inconclusive.

For CC1CCN(C(=O)c2cccc(S(=O)(=O)N3CCN(c4ccccc4)CC3)c2)CC1 the results were Sm TGR inh 0%, Pf growth 96h 20%, Pf growth 48h 14%, HCV inhibitor -1%, HCMV antiviral -21 and SARS PLpro yeast 1%.
COc1ccccc1/C=C/C(C)=O was read as Sm TGR inh -8%, Pf growth 96h -18%, Pf growth 48h 6%, HCV inhibitor -11%, HCMV antiviral inconclusive and SARS PLpro yeast -26%.
For Cc1ccc2nc(SC(C)C(=O)Nc3cccc([N+](=O)[O-])c3)[nH]c2c1 (stereo not given) the results were Sm TGR inh -5%, Pf growth 96h inconclusive, Pf growth 48h inconclusive, HCV inhibitor inconclusive, HCMV antiviral -67* and SARS PLpro yeast -42%.
Screening CCOC(=O)CSc1nc2ccccc2c(=O)n1CC1CCCO1 (stereo not given) returned Sm TGR inh 0%, Pf growth 96h inconclusive, Pf growth 48h 22%, HCV inhibitor 8.9µM*, HCMV antiviral 9 and SARS PLpro yeast -1%.
For CCOc1ccc(S(=O)(=O)NCCc2ccccn2)cc1 the results were HCV inhibitor 6%, HCMV antiviral 13 and SARS PLpro yeast 4%.
Screening Cc1ccc(CC2CC(=O)N(CCc3ccccc3)C2=O)cc1 (stereo not given) returned Pf growth 96h 13µM*, Pf growth 48h 9%, HCV inhibitor -5%, HCMV antiviral -27 and SARS PLpro yeast -2%.
CCOC(=O)C(C)Oc1cccc2c(=O)n(CC(=O)Nc3ccc(OC)cc3)ccc12 (stereo not given) was read as HCMV antiviral 1.
For O=C(NC1CCCCC1)C1CC(=O)N(Cc2ccccc2)C1 (stereo not given) the results were Sm TGR inh -6%, Pf growth 96h 35%, Pf growth 48h 5%, HCV inhibitor 6%, HCMV antiviral 8 and SARS PLpro yeast 4%.
`COc1ccc(/C=C2\N=C(C)OC2=O)cc1[N+](=O)[O-]` gave Sm TGR inh 10µM*, Pf growth 96h inconclusive, Pf growth 48h 18%, HCV inhibitor 1%, HCMV antiviral 23 and SARS PLpro yeast 0%.
`CC1(Cc2ccc3ccccc3n2)C(=O)Nc2ccc(OC(F)(F)F)cc21` (stereo not given) gave HCMV antiviral -98*.
For CCn1c(CN2CCN(c3ccc(OC)cc3)CC2)nc2cc(S(=O)(=O)N(C)C)ccc21 the results were Sm TGR inh -17%, Pf growth 96h inconclusive, Pf growth 48h inconclusive, HCV inhibitor inconclusive, HCMV antiviral -39 and SARS PLpro yeast 0%.
Screening CCOc1cc(/C=C2\N=C(C)OC2=O)cc(Cl)c1OCC(=O)OC returned HCV inhibitor 6% and HCMV antiviral 13.
OC(COc1ccc(CNCCc2ccccc2F)cc1)CN1CCCCC1 (stereo not given) was read as Sm TGR inh -24%, Pf growth 96h -12%, Pf growth 48h 6.6µM*, HCV inhibitor inconclusive, HCMV antiviral -33 and SARS PLpro yeast 1%.
Cc1ccc(C2CC(=O)c3cnc(N4CCN(c5ccccc5)CC4)nc3C2)cc1 (stereo not given) was read as Sm TGR inh 3%, Pf growth 48h 0%, HCV inhibitor -5%, HCMV antiviral 23 and SARS PLpro yeast 0%.
Cc1cn2c(=O)c(C(=O)N3CCN(c4ccccc4F)CC3)cnc2s1 was read as Sm TGR inh -3%, Pf growth 96h 27%, Pf growth 48h 27%, HCV inhibitor 5%, HCMV antiviral -31 and SARS PLpro yeast -1%.
For COc1ccc(NC(=O)c2ccc(Cl)nc2)cc1S(=O)(=O)N1CCOCC1 the results were Sm TGR inh 1%, Pf growth 96h 12µM*, Pf growth 48h inconclusive, HCV inhibitor inconclusive, HCMV antiviral 119 and SARS PLpro yeast 0%.
Cc1cccc(C)c1NC(=S)NCc1ccncc1 was read as Sm TGR inh 28µM*, Pf growth 96h -4%, Pf growth 48h inconclusive, HCV inhibitor 9%, HCMV antiviral -19 and SARS PLpro yeast 0%.
Cc1cc(NS(=O)(=O)c2ccc(NC(=O)C(C)Oc3cc(C)c(Cl)c(C)c3)cc2)no1 (stereo not given) was read as Sm TGR inh -1%, Pf growth 96h inconclusive, Pf growth 48h -6%, HCV inhibitor 1%, HCMV antiviral 46 and SARS PLpro yeast 5%.
Nc1nc(NCCCN2CCOCC2)nc(Nc2ccc(F)cc2)c1[N+](=O)[O-] was read as Sm TGR inh 0%, Pf growth 96h inconclusive, Pf growth 48h 13µM*, HCV inhibitor 8%, HCMV antiviral -2 and SARS PLpro yeast 0%.
For CCc1nn(C(C)C(=O)NC(C)CCc2ccco2)c(=O)c2cc3occc3n12 (stereo not given) the results were Sm TGR inh 0%, Pf growth 96h 53%, Pf growth 48h 14%, HCV inhibitor 10µM* and SARS PLpro yeast 4%.
`Cc1ccnc(NC(=O)c2cccc(S(=O)(=O)N3CCCC3)c2)c1` gave Sm TGR inh 9%, Pf growth 96h 41%, Pf growth 48h 48%, HCV inhibitor 14%, HCMV antiviral 33 and SARS PLpro yeast 1%.
For O=C(O)C1=C[C@@H](c2csc3ccccc23)C[C@@H](OCCCCO)O1 the results were Sm TGR inh -1%, Pf growth 96h 104%, Pf growth 48h 78%, HCV inhibitor 22%, HCMV antiviral 8 and SARS PLpro yeast 0%.
For Cc1ccc(N(Cc2ccccc2)C(=O)c2cccc(S(=O)(=O)N3CCN(C)CC3)c2)cc1 the results were Sm TGR inh 1%, Pf growth 96h inconclusive, Pf growth 48h inconclusive, HCV inhibitor 7%, HCMV antiviral -23 and SARS PLpro yeast -2%.
`O=C(CSc1nc(=O)n2ccccc2n1)NCc1ccc2c(c1)OCO2` gave Sm TGR inh -14%, Pf growth 96h 13%, Pf growth 48h inconclusive, HCV inhibitor inconclusive, HCMV antiviral -35 and SARS PLpro yeast 4%.
Cc1ccc(NC(=S)NCc2cccs2)cc1 was read as Sm TGR inh inconclusive, Pf growth 96h 7%, HCV inhibitor -4%, HCMV antiviral 40 and SARS PLpro yeast inconclusive.
For COC(CNC(=O)CCc1c(C)nc2c(c(C)nn2-c2ccc(C)cc2)c1C)OC the results were Sm TGR inh 16%, Pf growth 96h 13%, Pf growth 48h 2.6µM*, HCV inhibitor inconclusive, HCMV antiviral -23 and SARS PLpro yeast 1%.
For O=C(COC(=O)C1(c2ccc(F)cc2)CCCC1)NCc1ccco1 the results were Sm TGR inh 32µM*, Pf growth 96h 22%, Pf growth 48h 9%, HCV inhibitor -16%, HCMV antiviral -1 and SARS PLpro yeast 1%.
`Cc1[nH]c(=O)[nH]c(=O)c1NC(=O)c1sc2nc3c(C)cccc3cc2c1N` gave Sm TGR inh 2%, Pf growth 96h 4.7µM*, Pf growth 48h 10%, HCV inhibitor inconclusive, HCMV antiviral -26 and SARS PLpro yeast -2%.
